In the library only some 4.5% were active in any assay of this set; here they are far more common.
GAA850 FXN act: activators of GAA850 frataxin (FXN) promoter; HEK293 lucGAA850 FXN promoter luciferase reporter, 24 h; percent of 10 µM SAHA response; activation, % at 6 µM; 0.56% of 360,000 active;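 active means activation above the average of all compounds screened plus 3 SD, cutoff fixed separately per campaign, cut at about 7.5% in these data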;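 further: 0% = DMSO wells and 100% = 10 µM SAHA wells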
hgDAF12 agonist: agonists of H. glycines DAF-12 nuclear receptor; HEK293 GAL4-hgDAF12 UAS-luciferase reporter, agonist luminescence; normalized to butyrate control; activation, % at 6.8 µM; 1.8% of 370,000 active; AID 687014;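 active means activation above a cutoff set at the mean of all screened compounds plus 3 SD, cut at about 10% in these data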;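 further: 0% = DMSO wells and 100% = sodium butyrate wells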
DAX1 inh-1: inhibitors of human orphan nuclear receptor DAX1 (NR0B1). HEK293 Gal4-DAX1 luciferase reporter, luminescence. inhibition, % at 6.75 µM. 0.99% of 340,000 active;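 active means inhibition above the mean over all tested compounds plus 3 SD, cut at about 4.2% in these data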;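 further: 0% = DAX1-transfected cells with DMSO and 100% = empty-vector control cells with DMSO; inhibition shows as a rise in luminescence from relieved DAX1 repression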
ssDAF-12 act: activates DAF-12 receptor from parasite S. stercoralis; 1% of 370,000 active; activation, % at 6.8 µM; HEK293 ssDAF-12/GRIP1 lit1-tk-luc reporter, luminescence; % of 3 µM dafachronic acid response;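 active means activation above the mean over all tested compounds plus 3 SD, cut at about 0.9% in these data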;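 further: 0% = DMSO-only wells and 100% = 3 µM delta7-dafachronic acid wells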
hcDAF12 agonist: activates DAF-12 receptor from parasite H. contortus | HEK293 hcDAF-12 lit1-tk-luc reporter, luminescence; 0% DMSO, 100% Δ7-dafachronic acid | activation, % at 6.8 µM | 1.4% of 370,000 active | AID 652067;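 active means activation above the mean of all tested compounds plus 3 SD, cut at about 5.5% in these data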;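 further: 100% = response to 3 µM Δ7-dafachronic acid high control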
DAX1 inh-2: DAX1 (NR0B1) inhibition, primary screen. HEK293T StAR-luciferase reporter, SF-1/DAX-1 repression relief. inhibition, % at 6.8 µM. 1.1% of 370,000 active. AID 652010;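 active means inhibition above the mean over all tested compounds plus 3 SD, cut at about 3.6% in these data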;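 further: 0% = DAX-1 cells with DMSO and 100% = cells lacking DAX-1 with DMSO; higher inhibition means more luminescence from relief of DAX-1 repression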
DAX1 conf: NR0B1 (human) inhibition, confirmation; 87% of 2,400 active; shares compounds with DAX1 inh-2; AID 652134; inhibition, % at 6.8 µM; HEK293T StAR-promoter luciferase reporter, SF-1/DAX-1 repression;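 active means inhibition above the average of every tested compound plus 3 SD, cut at about 3.8% in these data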;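 further: 0% = DAX-1 cells with DMSO and 100% = no DAX-1 control cells with DMSO; active compounds raise luminescence by relieving repression of the StAR reporter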
Target sequence (P51843 whole entry, looked up): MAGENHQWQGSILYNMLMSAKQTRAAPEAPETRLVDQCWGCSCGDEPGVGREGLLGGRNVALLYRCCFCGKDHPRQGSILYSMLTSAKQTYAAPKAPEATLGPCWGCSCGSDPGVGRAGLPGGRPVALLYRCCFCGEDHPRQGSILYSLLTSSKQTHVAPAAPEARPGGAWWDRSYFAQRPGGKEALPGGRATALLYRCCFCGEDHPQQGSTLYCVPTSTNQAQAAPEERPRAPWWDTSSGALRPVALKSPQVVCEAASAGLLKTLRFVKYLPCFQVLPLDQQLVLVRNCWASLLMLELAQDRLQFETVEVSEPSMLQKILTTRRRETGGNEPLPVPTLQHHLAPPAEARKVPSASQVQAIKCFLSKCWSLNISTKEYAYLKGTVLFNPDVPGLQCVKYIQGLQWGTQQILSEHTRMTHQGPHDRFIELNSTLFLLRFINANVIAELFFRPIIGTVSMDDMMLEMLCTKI
SF1 AF2mut Luc: counter-screen for DAX1 inhibitors: nonselective inhibitors with SF-1 AF2 mutant; shares compounds with DAX1 inh-2; HEK293 StAR-luciferase, luminescence; inhibition, % at 6.8 µM; 78% of 2,400 active;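 active means inhibition above the mean of all tested compounds plus 3 SD, cut at about 3% in these data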;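 further: 0% = DAX-1 transfected cells with DMSO and 100% = cells without DAX-1 with DMSO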
LXR ag: counter-screen for hcDAF-12 agonists: agonists of human LXR-beta; 3,400 tested, under 10 active; HEK293 Gal4-LXR tk-luc reporter, luminescence, 24 h; normalized: DMSO 0%, positive control 100%; activation, % at 6.8 µM; shares compounds with hcDAF12 agonist;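 active means mean percent activation of the reporter above a cutoff set as the average over tested compounds plus their standard deviation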
hcDAF12 conf: confirmation of H. contortus DAF-12 agonists. shares compounds with hcDAF12 agonist. HEK293 hcDAF-12 lit1-tk-luc reporter, luminescence; % of Δ7-dafachronic acid response. activation, % at 6.8 µM. 61% of 3,400 active. AID 743032;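 active means mean activation across triplicate tests above the threshold derived from the earlier primary screen, cut at about 5.5% in these data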;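 further: 0% = DMSO only wells and 100% = 3 µM Δ7-dafachronic acid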
hgDAF12 conf: confirmation of H. glycines DAF-12 agonists. shares compounds with hgDAF12 agonist. HEK293 GAL4-hgDAF12 luciferase reporter, agonist mode; percent of butyrate response. activation, % at 6.8 µM. 80% of 3,300 active;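 active means mean activation over triplicate wells above the hit cutoff derived from the earlier primary screen, cut at about 11% in these data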;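 further: 0% = DMSO low control and 100% = 2 mM sodium butyrate high control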
LXR ag 2: activates human LXR-beta, counter-screen for DAF-12 agonists; AID 743051; activation, % at 6.8 µM; shares compounds with hgDAF12 agonist; 3,300 tested, under 10 active; HEK293 Gal4-LXR luciferase reporter, 24 h;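 active means mean activation of the triplicate above a set limit carried over from the primary screen, none filed active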
Starred values were filed as active, the others as inactive.

Results for CC[C@H](CCCc1ccc(OC)cc1)CCC(=O)N(c1ccccc1)c1ccccc1 ?
hgDAF12 agonist: -1.9; ssDAF-12 act: -1.8; hcDAF12 agonist: -1.7; DAX1 inh-2: -0.7

How did Cc1cnc(NC(=O)c2cc3ccccc3o2)s1 do in these assays?
GAA850 FXN act: 3.2; hgDAF12 agonist: 19.0*; DAX1 inh-1: 6.4*; ssDAF-12 act: 1.9*; hcDAF12 agonist: 10.0*; DAX1 inh-2: 7.3*; DAX1 conf: 17.1*; SF1 AF2mut Luc: 8.9*; LXR ag: 1.4; hcDAF12 conf: 13.6*; hgDAF12 conf: 14.9*; LXR ag 2: 1.0

Results for CCOc1ccc(NC(=O)Cc2ccccc2)c([N+](=O)[O-])c1 ?
GAA850 FXN act: 1.9; hgDAF12 agonist: 4.1; DAX1 inh-1: -1.4; ssDAF-12 act: -1.1; hcDAF12 agonist: 0.2; DAX1 inh-2: -0.5

Results for COc1ccc(N=C2C(=Nc3ccc(OC)cc3)N(c3ccccc3)C(=S)N2C(=O)c2ccc(Cl)cc2)cc1 ?
GAA850 FXN act: 0.7; hgDAF12 agonist: 15.0*; DAX1 inh-1: -0.5; ssDAF-12 act: -0.3; hcDAF12 agonist: 4.5; DAX1 inh-2: 4.5*; DAX1 conf: 6.0*; SF1 AF2mut Luc: 5.8*; hgDAF12 conf: 18.3*; LXR ag 2: 0.8

How did Nc1c(C(=O)Nc2cccc(F)c2)nnn1-c1ccc2c(c1)OCCO2 do in these assays?
GAA850 FXN act: 0.8; hgDAF12 agonist: 17.0*; DAX1 inh-1: -1.0; ssDAF-12 act: 0.9; hcDAF12 agonist: 7.0*; DAX1 inh-2: 4.5*; DAX1 conf: 15.8*; SF1 AF2mut Luc: 5.2*; LXR ag: 1.9; hcDAF12 conf: 8.4*; hgDAF12 conf: 18.1*; LXR ag 2: 1.1

What do the screens show for `CCN(CC)c1ccc(S(=O)(=O)N2CCOCC2)cc1NC(=O)CSc1n[nH]c(N)n1`?
GAA850 FXN act: -0.8; hgDAF12 agonist: 2.1; DAX1 inh-1: -0.4; ssDAF-12 act: -1.2; hcDAF12 agonist: 0.6; DAX1 inh-2: 0.3

Results for O=C(COC(=O)C1CC1)Nc1ccc2c(c1)OCO2 ?
GAA850 FXN act: 1.2; hgDAF12 agonist: -1.1; DAX1 inh-1: 0.3; ssDAF-12 act: -1.5; hcDAF12 agonist: 1.0; DAX1 inh-2: 0.4

What do the screens show for `O=[N+]([O-])c1ccccc1OCc1nc(-c2cccs2)no1`?
GAA850 FXN act: 4.9; hgDAF12 agonist: 13.8*; DAX1 inh-1: 2.2; ssDAF-12 act: 0.5; hcDAF12 agonist: 4.5; DAX1 inh-2: 8.5*; DAX1 conf: 11.3*; SF1 AF2mut Luc: 6.2*; hgDAF12 conf: 14.2*; LXR ag 2: 0.9

How did CCC(=O)Nc1ccc(F)c(Cl)c1 do in these assays?
GAA850 FXN act: 0.0; hgDAF12 agonist: -0.1; DAX1 inh-1: -0.4; ssDAF-12 act: -1.1; hcDAF12 agonist: -1.6; DAX1 inh-2: -0.5

How did COc1ccc(C(=O)c2oc3ccc(OC)cc3c2N)cc1 do in these assays?
GAA850 FXN act: 2.7; hgDAF12 agonist: 20.7*; DAX1 inh-1: 2.8; ssDAF-12 act: -0.6; hcDAF12 agonist: 3.2; DAX1 inh-2: 6.1*; DAX1 conf: 12.2*; SF1 AF2mut Luc: 5.8*; hgDAF12 conf: 14.8*; LXR ag 2: 0.8

Screening results deposited in PubChem by The Scripps Research Institute Molecular Screening Center.
